MLLE-PAM2 inh = blocks PAM2 peptide binding to the PABP1 MLLE domain; inhibition, % at 20 µM; P11940; 360,000 tested, 0.36% active; GST-MLLE / FITC-PAM2 fluorescence polarization; in the data active = inhibition above about 35%, passing the limit was not always enough;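 note: plate controls were DMSO wells with GST-MLLE for no effect and wells lacking GST-MLLE protein for full effect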
PABP FP inh = blocks human PABP binding to poly(A) RNA. P11940. fluorescence polarization. inhibition, % at 35 µM. 290,000 tested, 1% active. AID 2014;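 note: calls also rest on retests at 20 µM and on dose response follow-up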
PERK inh = human PERK inhibition, primary cell-based screen | 220,000 tested, 0.17% active | CHO PERK-DD fusion, SEAP luminescence translation reporter | AID 1416 | inhibition, % at 5.6 µM | Q9NZJ5;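 active = inhibition above the mean inhibition of all tested compounds plus 3 SD, set separately per screening campaign, cut at about 2.9% in these data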;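 note: PERK kinase domain activated by AP20187 dimerizer at 100 nM; 0% = DMSO with dimerizer and 100% = rapamycin at 8.4 µM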
eIF4H FP inh = inhibitors of RNA binding by human eIF4H. 290,000 tested, 0.94% active. inhibition, % at 35 µM. eIF4H fluorescence polarization binding assay;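 note: calls also rest on retests at 20 µM and on dose response follow-up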
GRK2 aptamer HTS = human GRK2 inhibition via aptamer displacement | inhibition of aptamer binding, % at 10 µM | AID 488847 | 330,000 tested, 0.59% active | bead flow cytometry, FAM-aptamer displacement from GRK2;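 active = inhibition of aptamer binding above 40%, roughly 3 SD of noise, on plates passing a quality check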;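 note: median bead fluorescence of bound FAM aptamer so fluorescent compounds give negative values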
Target sequence (P25098 whole entry, looked up): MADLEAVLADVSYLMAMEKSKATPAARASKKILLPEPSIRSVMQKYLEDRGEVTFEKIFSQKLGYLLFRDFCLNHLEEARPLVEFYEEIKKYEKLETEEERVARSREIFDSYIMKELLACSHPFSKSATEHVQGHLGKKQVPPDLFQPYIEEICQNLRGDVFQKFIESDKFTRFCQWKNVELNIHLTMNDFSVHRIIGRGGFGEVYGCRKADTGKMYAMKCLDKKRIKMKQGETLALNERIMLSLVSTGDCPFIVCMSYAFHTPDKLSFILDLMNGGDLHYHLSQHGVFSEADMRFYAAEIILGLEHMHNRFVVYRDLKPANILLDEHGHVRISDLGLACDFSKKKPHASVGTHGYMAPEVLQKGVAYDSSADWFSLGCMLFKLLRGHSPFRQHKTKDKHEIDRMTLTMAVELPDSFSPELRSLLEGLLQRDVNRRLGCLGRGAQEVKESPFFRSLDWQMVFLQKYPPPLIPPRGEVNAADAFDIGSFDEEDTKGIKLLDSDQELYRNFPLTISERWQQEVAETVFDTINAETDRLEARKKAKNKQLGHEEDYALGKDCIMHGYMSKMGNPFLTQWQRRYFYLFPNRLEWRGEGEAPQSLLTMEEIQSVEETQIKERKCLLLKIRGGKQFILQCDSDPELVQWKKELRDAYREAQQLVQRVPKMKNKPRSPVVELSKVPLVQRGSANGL
* marks the source's active call; other numbers are inactive results. A selection: hits, their analogues and other compounds. The true share with any hit is near 1.9%. Unless noted, the rule behind the calls is not given here.

What do the screens show for `Cn1nnc(NC(=S)NC(=O)c2cccc3c(Cl)cccc23)n1`?
MLLE-PAM2 inh: 22; PABP FP inh: -3; eIF4H FP inh: 0; GRK2 aptamer HTS: 1

Results for Cc1c[nH]c(=O)c([N+](=O)[O-])c1 ?
MLLE-PAM2 inh: -6; PABP FP inh: 5; PERK inh: 3.8*; eIF4H FP inh: 5; GRK2 aptamer HTS: 2

How did N#CCCn1cc(C(N)=O)c(-c2ccc3ccccc3c2)n1 do in these assays?
MLLE-PAM2 inh: 3; PABP FP inh: 8; eIF4H FP inh: 0; GRK2 aptamer HTS: 1

What do the screens show for `COc1ccc(OC)c(/C=C/C(=O)OCC(=O)N2CCN(S(=O)(=O)c3ccc(C)cc3C)CC2)c1`?
MLLE-PAM2 inh: -4

What do the screens show for `CCC(C(=O)NCC1CCCO1)n1nc(C)c2sc3ccccc3c2c1=O` (stereo not drawn)?
MLLE-PAM2 inh: 7; PABP FP inh: 6; eIF4H FP inh: -8; GRK2 aptamer HTS: 0

What do the screens show for `Cc1cc(=O)[nH]c(SCC(=O)Nc2ccc(C(=O)O)cc2)n1`?
MLLE-PAM2 inh: 47*; PABP FP inh: 7; PERK inh: 0; eIF4H FP inh: 0; GRK2 aptamer HTS: 1

Results for CC1=C(CC(=O)c2ccc(Cl)cc2)C(=O)c2ccccc2C1=O ?
MLLE-PAM2 inh: 18; PABP FP inh: 15; PERK inh: 2.9*; eIF4H FP inh: -4; GRK2 aptamer HTS: 0

Results for CCN(CC)S(=O)(=O)c1cc(NC(=O)CCNC(=O)c2ccco2)ccc1C ?
MLLE-PAM2 inh: -9; PABP FP inh: 0; eIF4H FP inh: 15; GRK2 aptamer HTS: 6

Results for CCOC(=O)CSc1nc(C2CC2)nc2ccccc12 ?
MLLE-PAM2 inh: 36*; PABP FP inh: 10; PERK inh: -1; eIF4H FP inh: -4; GRK2 aptamer HTS: 1

How did CCCCC1=CC2=CC(=O)C(C)(OC(=O)CC)C(=O)C2=CN1Cc1ccco1 (stereo not drawn) do in these assays?
MLLE-PAM2 inh: 6; PABP FP inh: 64*; eIF4H FP inh: 70*; GRK2 aptamer HTS: 6

What do the screens show for `COc1ccc(NC(=O)CN2C(=O)NC3(CCCc4ccccc43)C2=O)c(OC)c1` (stereo not drawn)?
MLLE-PAM2 inh: -17; GRK2 aptamer HTS: 0

How did O=C(NCc1ccccn1)/C(=C/c1ccco1)NC(=O)c1ccccc1 do in these assays?
MLLE-PAM2 inh: -3; PABP FP inh: 0.3*; PERK inh: 2; eIF4H FP inh: 82*; GRK2 aptamer HTS: 0

What do the screens show for `C/C(=N\NC(=S)Nc1cccc(C)c1)c1cccc(N)c1`?
MLLE-PAM2 inh: 33; PABP FP inh: 11; PERK inh: 1; eIF4H FP inh: -2; GRK2 aptamer HTS: 4

What do the screens show for `CN1C(=O)N(C)C2(c3ccccc3)Nn3c(s/c(=C/c4ccco4)c3=O)=NC12c1ccccc1` (stereo not drawn)?
MLLE-PAM2 inh: -12; PABP FP inh: 43*; PERK inh: 1; eIF4H FP inh: 50; GRK2 aptamer HTS: 0

How did O/N=C\c1cccn1-c1nccs1 do in these assays?
MLLE-PAM2 inh: -2; PABP FP inh: 64*; PERK inh: 2; eIF4H FP inh: 10*; GRK2 aptamer HTS: 18

Results for O=C(CN1C(=O)c2ccccc2C1=O)C(O)CN1C(=O)c2ccccc2C1=O (stereo not drawn) ?
MLLE-PAM2 inh: 6

What do the screens show for `c1ccc(Cc2nnc3sc(-c4cccnc4)nn23)cc1`?
MLLE-PAM2 inh: 32; PABP FP inh: 6; PERK inh: 0; eIF4H FP inh: 6; GRK2 aptamer HTS: 0

How did CC(OC(=O)CSc1ccc([N+](=O)[O-])cc1)C(=O)NC1CC1 (stereo not drawn) do in these assays?
MLLE-PAM2 inh: 42*; GRK2 aptamer HTS: 0

How did O=C(Nc1ccc(F)cc1)NC1CCCCCCC1 do in these assays?
MLLE-PAM2 inh: 7; PABP FP inh: 1; eIF4H FP inh: -6; GRK2 aptamer HTS: 0

What do the screens show for `CC(C)NCc1cccc([N+](=O)[O-])c1`?
MLLE-PAM2 inh: 0; PABP FP inh: -7; PERK inh: 1; eIF4H FP inh: 7; GRK2 aptamer HTS: 0

What do the screens show for `COc1ccc(C2c3sc(=O)[nH]c3SC3C(=O)N(c4ccccc4)C(=O)C32)cc1` (stereo not drawn)?
MLLE-PAM2 inh: 26; PABP FP inh: -8; PERK inh: 1; eIF4H FP inh: 66*; GRK2 aptamer HTS: 1

Results for CCOC(=O)c1ccccc1N1C(=O)CSC1=S ?
MLLE-PAM2 inh: 41*; PABP FP inh: 0; PERK inh: -1; eIF4H FP inh: -1; GRK2 aptamer HTS: 1

What do the screens show for `O=C(N/N=C/c1ccncc1)c1cc([N+](=O)[O-])cc([N+](=O)[O-])c1O`?
MLLE-PAM2 inh: 6; PABP FP inh: 24; PERK inh: 1; eIF4H FP inh: 76*; GRK2 aptamer HTS: 0

What do the screens show for `COc1ccc(-c2cc(-c3cccs3)c(C#N)c(SCC(=O)NCc3ccco3)n2)cc1`?
MLLE-PAM2 inh: 8; PABP FP inh: 12; PERK inh: -1; eIF4H FP inh: 55*; GRK2 aptamer HTS: 0

What do the screens show for `O=C1c2cccc3cc([N+](=O)[O-])cc(c23)C(=O)N1CCN1CCCC1`?
MLLE-PAM2 inh: 50*; PABP FP inh: 40; PERK inh: -2; eIF4H FP inh: 81

How did CC(=O)Oc1cccc(N2C(=O)c3cccc4c([N+](=O)[O-])ccc(c34)C2=O)c1 do in these assays?
MLLE-PAM2 inh: 8; PABP FP inh: 14; eIF4H FP inh: 12; GRK2 aptamer HTS: 4

What do the screens show for `O=C(Nc1ccc(S(=O)(=O)Nc2ncccn2)cc1)c1ccc2ncsc2c1`?
MLLE-PAM2 inh: -30; PABP FP inh: 4; PERK inh: 2.9*; eIF4H FP inh: 26; GRK2 aptamer HTS: 2

What do the screens show for `Cc1ccc(/C=C/C(=O)Nc2nnc(SCc3ccc(C#N)cc3)s2)o1`?
MLLE-PAM2 inh: -7; PABP FP inh: 1; PERK inh: 0; eIF4H FP inh: 46; GRK2 aptamer HTS: 100*

Results for Cc1ccc2c(CN3CCCc4ccccc43)cc(=O)oc2c1C ?
MLLE-PAM2 inh: -25; PABP FP inh: 76*; PERK inh: 0; eIF4H FP inh: 34*; GRK2 aptamer HTS: 0

Results for CC(C)CN(C(=O)COC(=O)CNC(=O)c1ccccc1F)C1CCS(=O)(=O)C1 (stereo not drawn) ?
MLLE-PAM2 inh: 2; PABP FP inh: 90*; PERK inh: 1; eIF4H FP inh: 0; GRK2 aptamer HTS: 0

What do the screens show for `Cc1cc(NS(=O)(=O)c2ccc(NC(=O)CCCOc3ccccc3C)cc2)no1`?
MLLE-PAM2 inh: 7; PABP FP inh: 3; eIF4H FP inh: -4; GRK2 aptamer HTS: 0

Results for COc1ccc(C(=O)NC(=S)N2CC(C)OC(C)C2)cc1OC (stereo not drawn) ?
MLLE-PAM2 inh: -14; PABP FP inh: 6; PERK inh: 0; eIF4H FP inh: 3; GRK2 aptamer HTS: 56*

Results for c1coc(-c2ncc[nH]2)c1 ?
MLLE-PAM2 inh: 19; PABP FP inh: 128*; PERK inh: 2; eIF4H FP inh: 102*; GRK2 aptamer HTS: 1

How did Cc1cccc(N(C)C(=O)CCS(=O)(=O)c2cccc3nonc23)c1 do in these assays?
MLLE-PAM2 inh: -11; PABP FP inh: 3; PERK inh: 0; eIF4H FP inh: 4; GRK2 aptamer HTS: 4

Results for CC[C@@]1(O)C(=O)OCc2c1cc1n(c2=O)Cc2cc3c(CN(C)C)c(O)ccc3nc2-1 ?
MLLE-PAM2 inh: 199; GRK2 aptamer HTS: 3

Results for CC1CCN(c2ccccc2NC(=O)c2ccc(F)cc2)CC1 ?
MLLE-PAM2 inh: 14; PABP FP inh: -5; PERK inh: 1; eIF4H FP inh: 8; GRK2 aptamer HTS: 2

Source: PubChem BioAssay (several laboratories)
